Compounds without any hit were thinned out: in the full panel of roughly 83,000, 20% have a hit.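 Cell lines were cultured in 96-well plates, exposed to a single compound concentration, and assessed for percent growth 48 hours later.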 Values without a mark were called inactive. Activity calls are given as the source filed them. The calls were made as follows: active = growth percent below 10; inactive = the rest.
Tests used:
Assay in all cases: NCI-60 one-dose screen, 48 h (100 = growth as untreated, 0 = no growth, -100 = all killed)
Conditions in all cases: 10 µM
NCI-H23 lung = test system: NCI-H23 lung
NCI-H226 lung = test system: NCI-H226 lung
NCI-H322M lung = test system: NCI-H322M lung
HOP-62 NSCLC = test system: HOP-62 NSCLC
HOP-92 NSCLC = test system: HOP-92 NSCLC
NCI-H522 lung = test system: NCI-H522 lung
A549/ATCC NSCLC = test system: A549/ATCC NSCLC
786-0 renal = test system: 786-0 renal
COLO 205 colon = test system: COLO 205 colon
DU-145 prostate = test system: DU-145 prostate
K-562 leukemia = test system: K-562 leukemia
MALME-3M melanoma = test system: MALME-3M melanoma
MDA-MB-231 breast = test system: MDA-MB-231 breast
SF-268 CNS = test system: SF-268 CNS
SF-295 CNS = test system: SF-295 CNS
SF-539 CNS = test system: SF-539 CNS
UACC-257 melanoma = test system: UACC-257 melanoma
M14 melanoma = test system: M14 melanoma
RXF 393 renal = test system: RXF 393 renal
NCI-H460 lung = test system: NCI-H460 lung

Row | Compound | growth (NCI-H23 lung) | growth (NCI-H226 lung) | growth (NCI-H322M lung) | growth (HOP-62 NSCLC) | growth (HOP-92 NSCLC) | growth (NCI-H522 lung) | growth (A549/ATCC NSCLC) | growth (786-0 renal) | growth (COLO 205 colon) | growth (DU-145 prostate) | growth (K-562 leukemia) | growth (MALME-3M melanoma) | growth (MDA-MB-231 breast) | growth (SF-268 CNS) | growth (SF-295 CNS) | growth (SF-539 CNS) | growth (UACC-257 melanoma) | growth (M14 melanoma) | growth (RXF 393 renal) | growth (NCI-H460 lung)
1 | Cc1cc(=O)oc2cc(OCCCCOc3ccc(/C=C/C(=O)Nc4ccccc4[N+](=O)[O-])cc3)ccc12 | 98.8% | 127% | 99.6% | 109% | 130% | 105% | 106% | 111% | 124% | 102% | 102% | 101% | 102% | 120% | 99.8% | 98.8% | 111% | 112% |  | 
2 | COc1ccc(Nc2nc(N)n(Cc3cccc(Br)c3)n2)cc1 | 0.552% (active) | 10% | 27.7% | 35.1% | -36.9% (active) | -20.9% (active) | 19.6% | -9.25% (active) | -46.6% (active) | 22.6% | 7.86% (active) | -25% (active) | -5.79% (active) | 16% | 4.42% (active) | -3.08% (active) | 6.73% (active) | 0.65% (active) |  | 
3 | COc1ccc2ncc(C#Cc3cncc(C(=O)Nc4ccc(CN5CCN(C)CC5)c(C(F)(F)F)c4)c3)n2n1 | -80.9% (active) | -68.4% (active) | -98% (active) | -61% (active) | -72% (active) | -65.5% (active) | -51.7% (active) | -55.7% (active) | -63.8% (active) | -100% (active) | -9.3% (active) | -93.6% (active) | -95.8% (active) | -64.5% (active) | -97.5% (active) | -100% (active) | -62.2% (active) | -80.2% (active) |  | 
4 | CN1CCN(Cc2ccc(C(=O)Nc3cccc(Nc4ccc5cc(O)ccc5n4)c3)cc2C(F)(F)F)CC1 | -66% (active) | 26.5% | -28.9% (active) | -66.5% (active) | -46.2% (active) | -68.8% (active) | -11.5% (active) | -47% (active) | -85.4% (active) | -16.1% (active) | -55.8% (active) | -88.7% (active) | -55% (active) | -26% (active) | -96.9% (active) | -95.5% (active) | -79.1% (active) | -40.2% (active) | -87.8% (active) | 
5 | COc1ccc(-c2nc(S(=O)(=O)c3ccccc3)c(S(C)(=O)=O)o2)cc1 | 3.05% (active) | 74.5% | 101% | 96.7% | -60.8% (active) | -97.2% (active) | 88.7% | -16.9% (active) | -85.6% (active) | -92.8% (active) |  | -92.7% (active) | -76.2% (active) | 61.8% | 87.3% | -95.9% (active) | -38.6% (active) | -24% (active) | -90.8% (active) | 
6 | COc1ccc(-c2cc(-c3cc(C(=O)c4ccc(Br)cc4)n4ccc(C)cc34)nc(N)c2C#N)cc1 | 63.1% | 60.4% | 93.6% | 95.1% | 87.5% | 89.9% | 93.2% | 56.9% | 67.2% | 75.9% | 92.6% | 74.4% | 59.7% | 93.9% | 89.1% | 5.3% (active) | 88% | 64.6% |  | 
7 | O=c1[nH][nH]c(Nc2ccccc2)c1N=Nc1ccc(F)cc1 | 102% | 84.4% | 83.5% | 119% | 71.2% | 75.1% | 84.8% | 91.3% | 107% | 102% |  | 116% | 86.6% | 81.5% | 111% | 92.8% | 127% | 107% | 83.1% | 
8 | O=C(Cn1cc(CSc2nnc3oc4ccccc4n23)nn1)Nc1ccc(Br)cc1 | 62.7% | 45.2% | 86.9% |  | 32% | 79.5% | 76.5% | 69.6% | 103% | 92.3% |  | 87.8% | 35.5% | 37.8% | 43.7% | 29.9% | 88.8% | 98.8% | 6.71% (active) | 101%
9 | Clc1ccc2c(N/N=C/c3c[nH]c4ccc(Br)cc34)ccnc2c1 | -85.4% (active) | -64.4% (active) | -96.9% (active) |  | -69.1% (active) | -66.9% (active) | 1.71% (active) | -54.7% (active) | -44% (active) | -79.3% (active) | -25.5% (active) | -83% (active) | -90.4% (active) | -35.7% (active) | -99.4% (active) | -87.6% (active) | -83.8% (active) | -46.3% (active) |  | 9.83% (active)

Reference: PubChem BioAssay (NCI)
